Hits are enriched below; roughly 4% of the tested compounds scored in any of these assays.
GDH-TPI counter-1 = counter-screen for M. tuberculosis FBA inhibitors: GDH-TPI coupled enzymes; GDH-TPI coupled enzyme counterscreen, NADH absorbance; inhibition, % at 4.8 µM; 1.2% of 360,000 active; AID 588335;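 note: 0% = DMSO wells and 100% = wells lacking the enzyme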
FBA Mtb inh = Mtb fructose-bisphosphate aldolase inhibition | AID 588726 | purified M. tuberculosis FBA, fluorescence read-out | inhibition, % at 1 µM | 2.3% of 360,000 active | P9WQA3; in the data active = inhibition above about 27%;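 note: 0% = vehicle and 100% = reference inhibitor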
Target sequence (P9WQA3 whole entry, looked up): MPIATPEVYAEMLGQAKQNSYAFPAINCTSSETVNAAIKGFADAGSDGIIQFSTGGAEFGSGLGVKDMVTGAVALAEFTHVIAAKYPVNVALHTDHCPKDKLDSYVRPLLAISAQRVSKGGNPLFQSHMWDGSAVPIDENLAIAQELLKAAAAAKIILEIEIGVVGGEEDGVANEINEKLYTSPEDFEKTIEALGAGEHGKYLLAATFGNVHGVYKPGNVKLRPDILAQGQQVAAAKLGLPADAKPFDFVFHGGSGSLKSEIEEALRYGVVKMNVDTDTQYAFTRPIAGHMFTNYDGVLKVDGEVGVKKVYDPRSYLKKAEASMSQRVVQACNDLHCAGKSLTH
Mtb bLac sens = beta-lactam sensitization of Mtb H37Rv; 0.27% of 330,000 active; M. tuberculosis H37Rv growth with meropenem, percent inhibition; AID 434955; inhibition, % at 25 µM; call rule not given here;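 note: growth measured after seven days incubation then overnight dye step; 0% = bacteria only wells and 100% = bacteria with antibiotic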
MazEF act = MazEF (E. coli) toxin RNase activation; P0AE70; activation, % at 20 µM; 0.32% of 350,000 active; FAM/BHQ RNA-DNA oligo cleavage fluorescence, 5 h; AID 504720; in the data active = activation above about 50%
Target sequence (P0AE70 whole entry, looked up): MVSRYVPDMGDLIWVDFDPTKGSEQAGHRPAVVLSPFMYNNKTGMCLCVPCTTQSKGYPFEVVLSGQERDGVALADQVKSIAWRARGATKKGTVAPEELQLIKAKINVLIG
CCHF vOTU inh = blocks the CCHF virus ovarian tumor domain protease. CCHFV vOTU protease, Pep-AMC fluorescence. inhibition, % at 11.5 µM. 0.55% of 370,000 active. AID 651958; note: 0% = vehicle wells with enzyme and 100% = no enzyme wells
Mtb FBA inh conf = confirmation of M. tuberculosis fructose-bisphosphate aldolase inhibitors. inhibition, % at 1 µM. purified M. tuberculosis FBA, fluorescence read-out. AID 651616. shares compounds with FBA Mtb inh. 78% of 5,600 active; in the data active = inhibition above about 27%;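 note: 0% = vehicle wells and 100% = reference inhibitor wells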
GDH-TPI counter-2 = inhibits GDH-TPI coupling enzymes, flagging Mtb FBA hits. AID 652141. GDH-TPI coupled enzyme counterscreen, fluorescence. inhibition, % at 1 µM. shares compounds with FBA Mtb inh. 81% of 5,600 active; in the data active = inhibition above about 10%
Starred values were filed as active, the others as inactive; ? = inconclusive; . = not tested or not shown; + = active, no number. Cut-off read from the data, not from the text of the source, unless noted: active = inhibition above about 30%; inactive = the rest.

SMILES | GDH-TPI counter-1 | FBA Mtb inh | Mtb bLac sens | MazEF act | CCHF vOTU inh | Mtb FBA inh conf | GDH-TPI counter-2
CN(C)C(=O)c1c(-c2ccccc2)oc2ccc(O)cc12 | 7 | 18 | 2 | -7 | -16 | . | .
Nc1ccc(-c2nnc(-c3ccc(N)cc3)o2)cc1 | 36* | 74* | 22 | 10 | -56 | 92* | 82*
COc1cc2c3c(c1)C(C)=CC(C)(C)N3C(=O)C2=O | 9 | 29* | 6 | 4 | -2 | 0 | 0
COc1ccc2c(C)cc(=O)oc2c1 | 18 | 55* | . | 0 | 1 | 91* | 61*
CCn1c2ccccc2c2cc(NC(=O)COC(=O)c3cccc(F)c3)ccc21 | . | . | . | . | -4 | . | .
O=C(N/N=C/c1ccc(N2CCOCC2)cc1)c1ccccc1NS(=O)(=O)c1cccs1 | 38* | 44* | 9 | 5 | -3 | + | +
Cc1cc(N2CC(C)OC(C)C2)n2cc(-c3ccccc3)nc2n1 (stereo not given) | 6 | 63* | -11 | 4 | -34 | + | +
Cc1ccccc1CNC(=O)c1ccccc1NS(C)(=O)=O | 14 | 59* | -6 | -18 | -25 | 60* | 51*
CC(C)C(=O)Nc1ccc2c(c1)C(=O)NC2=O | 4 | 46* | -3 | -4 | -44 | 15 | 13*
COc1ccc(-c2cc(-c3ccco3)[nH]c(=O)c2C#N)cc1OC | 28 | 49* | 8 | -41 | 0 | 44* | 36*
COc1cccc(COC(=O)c2nn(-c3ccccc3)nc2N)c1 | 4 | -2 | 2 | 1 | -8 | . | .
Nc1cc2c3ccccc3ccc2c2ccccc12 | 11 | 62* | . | 15 | -28 | + | +
COc1cccc(-c2cc(C(F)(F)F)nc(-n3cncn3)n2)c1 | 8 | 1 | -4 | -3 | -9 | . | .
CCOc1ccc2[nH]c(C)cc(=O)c2c1 | 19 | 17 | ? | 3 | -16 | . | .
O=C(Nc1ccc(Cl)cc1)c1cc2c(cc1O)[nH]c1ccccc12 | 15 | 107* | 100 | -12 | 1 | 83* | 71*
CC(=O)N1CCN(c2nc(CC(C)C)c3c(c2C#N)CCC3)CC1 | 17 | 38* | 40 | 11 | -15 | 48* | 35*
CCc1nnc(SCC(=O)Nc2ccc(N3CCOCC3)cc2)n1C | 3 | -2 | -13 | 4 | 6 | . | .
COc1ccc(C2=NN(c3nc(C(=O)O)cs3)C(O)(C(F)(F)F)C2)c(OC)c1 (stereo not given) | 26 | 53* | -2 | 2 | -47 | 79* | 61*
Cc1nc2ccccc2[nH]c1=O | 3 | 6 | 0 | -19 | 12 | . | .
COc1ccc(C(=O)/C=C/Nc2ccc([N+](=O)[O-])cc2C)c(OC)c1 | 0 | -7 | -7 | -9 | . | . | .
Cc1nnsc1-c1nc2ccccc2[nH]1 | 13 | 81* | -2 | 13 | -56 | 17 | 3
Nc1ncc(-c2ccc(F)cc2)nc1N1CCN(CCO)CC1 | 16 | 47* | . | . | -64 | 123* | 89*
COc1ccc2cc(/C(C)=N/NC(=O)c3cc(-c4cccnc4)nc4ccccc34)ccc2c1 | 12 | 34* | 1 | -22 | -12 | 105* | 89*
O=C(Nc1ccc(F)c(Cl)c1)Nn1cnnc1 | 5 | 3 | 3 | . | 3 | . | .
CCOc1cc(S(=O)(=O)N(CC)CC)c(OCC)cc1-n1cnnn1 | 10 | 28* | 8 | -7 | -12 | 193* | 137*
SMILES | GDH-TPI counter-1 | FBA Mtb inh | Mtb bLac sens | MazEF act | CCHF vOTU inh | Mtb FBA inh conf | GDH-TPI counter-2
S=C(Nc1cccc2ccccc12)Nc1cccc2ccccc12 | 7 | 88* | . | 3 | -17 | 96* | 73*
COc1ccc(CN2CCC(CNC(=O)NC(C)C)CC2)cc1 | . | . | . | . | 17 | . | .
CCOC(=O)NN1C(=O)c2ccccc2NC1C (stereo not given) | 0 | 72* | -3 | 9 | -86 | 146* | 116*
Oc1cccc(N2CCN(c3cccc(O)c3)CC2)c1 | . | . | . | . | 2 | . | .
Nn1c(SCC(=O)Nc2ccc(OCc3ccccc3)cc2)nnc1-c1cc(-c2ccccc2)n[nH]1 | . | . | . | . | 2 | . | .
O=[N+]([O-])c1cc(C(F)(F)F)cc([N+](=O)[O-])c1NCCNC(=S)Nc1cccc(F)c1 | 4 | -4 | 90 | 4 | 10 | . | .
C[C@]12c3[nH]c4cc(-c5ccco5)ccc4c3CCN1C(=O)[C@@H](CC(=O)NCc1ccco1)C[C@@H]2C(=O)N1CCOCC1 | 7 | 31* | . | 2 | -27 | 174* | 148*
O=C(CN1C(=O)CCC1=O)Nc1nc(-c2nc3ccccc3s2)cs1 | -2 | 34* | 3 | -3 | -8 | 10 | 4
CC(C)C(=O)N[C@H]1[C@H](O)CCC[C@@]12C(=O)N(Cc1ccccc1)c1ccccc12 | . | . | . | . | 8 | . | .
CCC1CN(C(=O)NCc2cccc(OC)c2)c2cc(Cl)ccc2O1 (stereo not given) | 3 | -2 | 3 | 1 | 6 | . | .
CC(C)CNc1cccc2c1S(=O)(=O)N(Cc1cn(Cc3cccc(F)c3)nn1)Cc1ccccc1O2 | . | . | . | . | 3 | . | .
CCOC(=O)N1CCN(C(=O)COc2ccc3c(c2)C(=O)CC(C)(C)O3)CC1 | 4 | 41* | -1 | -21 | -92 | 134* | 114*
CCOC(=O)c1cccc(NC(=O)CN(C)S(=O)(=O)c2ccco2)c1 | . | . | . | . | 5 | . | .
CCOC(=O)NN1C(=O)c2ccccc2NC12CCCC2 | 5 | 59* | 18 | 1 | -94 | 163* | 139*
CN(CCOc1ccccc1)C(=O)c1cc(S(=O)(=O)N2CCOCC2)ccc1Cl | 8 | 31* | 18 | 0 | -4 | 146* | 116*
O=C(OCCN1CCN(C2CN(Cc3cn(Cc4ccccc4C(F)(F)F)nn3)S(=O)(=O)C2)CC1)c1cc2ccccc2o1 (stereo not given) | . | . | . | . | -1 | . | .
COc1cc(OC)cc(-c2c(C#Cc3ccsc3)c3cc(-c4ccc(C(N)=O)cc4)ccc3n2C)c1 | 3 | 32* | 6 | -6 | 8 | 36* | 16*
CCC(OC(C)=O)c1cc2c(cc1[N+](=O)[O-])OCCO2 (stereo not given) | 14 | 0 | -1 | 0 | 10 | . | .
CCNC(=O)NC(=O)COC(=O)c1ccccc1SCC(=O)NC(=O)NCC | 20 | 79* | 16 | -3 | -40 | 18 | 8
COc1ccc2[nH]c3c(c2c1)CCN[C@]31C(=O)N(Cc2cn(Cc3ccccc3)nn2)c2ccc(F)cc21 | . | . | . | . | 6 | . | .
CCOC(=O)c1ccc(N/C=C/C(=O)C(C)(C)C)cc1 | 27 | -1 | 95 | -12 | 7 | . | .
CCOc1ccc(NC(=O)CC(=O)Nc2ccc(OCC)cc2)cc1 | 1 | -3 | -9 | 6 | -6 | . | .
CC(=O)NC1=C(Nc2ccc(N(C)C)cc2)C(=O)c2ccccc2C1=O | 10 | -5 | 10 | -14 | 25 | . | .
